# Laboratory results reported in PubChem BioAssay (NCI).
# This is part of a sample that, as a whole, favours compounds with a hit. Of some 83,000 tested, about 20% had one in any assay.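 Activity criterion: percent growth below 10, measured after cells in 96-well plates were exposed to a single compound concentration for 48 hours.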 A number with no mark means an inactive call. Activity calls are given as the source filed them.
# How the values were obtained:
# Test in all cases: NCI-60 one-dose screen, 48 h (100 = growth as untreated, 0 = no growth, -100 = all killed)
# Settings in all cases: 10 µM unless noted
# [1] = system: DU-145 prostate
# [2] = system: K-562 leukemia
# [3] = system: MALME-3M melanoma
# [4] = system: MDA-MB-231 breast
# [5] = system: RXF 393 renal
# [6] = system: SF-268 CNS
# [7] = system: SF-295 CNS
# [8] = system: SF-539 CNS
# [9] = system: UACC-257 melanoma
# [10] = system: M14 melanoma
# [11] = system: HCT-15 colon
# [12] = system: HT29 colon
# [13] = system: SNB-75 CNS
# [14] = system: SNB-19 CNS
# [15] = system: U251 CNS
# [16] = system: PC-3 prostate
# [17] = system: SK-MEL-5 melanoma
# [18] = system: UACC-62 melanoma
# [19] = system: LOX IMVI melanoma
# [20] = system: SK-MEL-28 melanoma
SMILES,growth [1],growth [2],growth [3],growth [4],growth [5],growth [6],growth [7],growth [8],growth [9],growth [10],growth [11],growth [12],growth [13],growth [14],growth [15],growth [16],growth [17],growth [18],growth [19],growth [20]
COc1ccc(C(=O)C2C(C#N)C(C#N)C3C=Cc4ccccc4N32)cc1 (stereo not given),24.2%,11.5%,38.6%,29%,-21.8% (active),55.7%,22.5%,-20.9% (active),82.9%,-6.64% (active),16.9%,8.8% (active),-21.3% (active),32.7%,34.6%,29.2%,15.2%,57.6%,43.5%,57.6%
Cc1cc2nc3c4cccc(O)c4n(CCN(C)C)c3nc2cc1C,29.8%,6.28% (active),32.9%,28.1%,35.1%,51.1%,32.1%,25.7%,63.5%,44.2%,21.6%,31.1%,25.8%,38.4%,35.5%,35.6%,39.3%,49.5%,8.06% (active),75.6%
COc1cccc(-c2nc3occn3c2-c2ccnc(NCCCNS(=O)(=O)c3ccc(C(F)(F)F)cc3)n2)c1,89.2%,69.8%,95.8%,90.1%,79.6%,75%,95.2%,89.5%,84.5%,85.6%,85.3%,73.5%,103%,105%,84.1%,75.9%,68.6%,67.3%,87.5%,97.5%
N/C(=N\C(N)=N\c1nc2ccccc2s1)c1ccnc(Br)c1,42.7%,14%,64.5%,51.7%,15.7%,50%,5.59% (active),8.41% (active),46.2%,21.5%,19.6%,10.2%,-13.2% (active),39.1%,26.3%,35.3%,27.1%,27.7%,33.8%,57.2%
N#Cc1c(NCc2ccccc2I)sc2c1CCCCC2,102%,95.3%,87.5%,85.4%,93.6%,93.7%,97.3%,97.3%,93.7%,97.3%,94.8%,99.8%,84.8%,97.7%,90%,98.8%,98.2%,69.5%,91.1%,110%
COc1ccc(OC)c(CCn2cncc2-c2c[nH]c3ccccc23)c1,88.4%,42.4%,74.5%,72.2%,74.4%,71.1%,71.6%,88.5%,80.8%,73.3%,71.4%,86.6%,3.33% (active),85.1%,87.8%,71.4%,49.7%,59.2%,79.6%,90.3%
O=S(=O)(NCCNc1nccc(-c2c(-c3cccc(O)c3)nc3occn23)n1)c1ccc(Cl)cc1,111%,87.8%,-4.98% (active),86.2%,107%,103%,114%,121%,46.9%,35.1%,113%,62.9%,109%,118%,110%,96.5%,52.2%,19.2%,72.3%,48.2%
NC1[C@H](c2c[nH]c3ccccc23)c2c([nH]c3ccccc23)[C@H]1c1c[nH]c2ccccc12 (stereo not given in full),95.3%,90.8%,88.9%,75.7%,104%,84.4%,92.9%,100%,111%,92.3%,84.8%,97.6%,97.2%,95.2%,100%,78.3%,85.2%,72.5%,90.1%,103%
CC(C)N1C(=O)/C(=C2\SC(=S)N(C(C)C)C2=O)SC1=S,93.6%,93%,82.6%,81%,104%,94.5%,101%,85.1%,95.8%,95%,98.5%,96.8%,62.3%,92.6%,90.8%,89.3%,97.9%,91.7%,90%,97.8%
COc1ccc(/C=C2\Oc3cc(OCCCCCN4CCCCC4)ccc3C2=O)cc1OC,89.6%,-54.6% (active),83.7%,86.7%,76.3%,87.2%,98.6%,81.1%,87.4%,89.1%,49.3%,-59.2% (active),81%,91%,87%,79.2%,66.7%,96.2%,63.2%,99.4%
CCN1C(=O)/C(=C/C(=O)OC)S/C1=N\NC(=O)c1cc2ccc1/C=C\c1ccc(cc1)/C=C\2,108%,54.2%,91.9%,96.1%,101%,97.8%,96.9%,90.2%,92.7%,87.1%,68.4%,45.2%,78.8%,85.6%,84.4%,56.7%,92.5%,78.6%,73.5%,100%
O=[N+]([O-])CC(c1ccccc1F)c1c[nH]c2ccccc12 (stereo not given),97.2%,17.9%,66.9%,56.5%,80%,80.4%,67.9%,76.3%,87.1%,52.3%,39.3%,23.6%,54.9%,80.5%,65.6%,87.5%,81.5%,53.4%,61%,78.2%
CC1(C)CC[C@]23CC[C@]4(C)[C@H](CC[C@@H]5[C@@]6(C)CCCNC(C)(C)[C@@H]6CC[C@]54C)[C@H]2[C@H]1OC3,-8.9% (active),-39.7% (active),-63.4% (active),-62.8% (active),-65.3% (active),38.2%,-65% (active),38.7%,45.1%,-77.2% (active),-63.7% (active),-49.4% (active),3.81% (active),-20.2% (active),-75.6% (active),-10.7% (active),-7.69% (active),-51.1% (active),-94.9% (active),27.7%
O=C1Nc2cc(-c3ccc(NC(=O)C4CC4)cc3)ccc2/C1=C/c1ccc[nH]1,105%,98.4%,98.5%,99.5%,108%,104%,101%,90.7%,116%,99.3%,94.7%,101%,94.5%,94.7%,84%,104%,98.6%,110%,95.1%,119%
CCOC(=O)CSc1nc2ccccc2c(=O)n1Cc1ccc(S(N)(=O)=O)cc1,113%,97.1%,105%,101%,98.4%,99.2%,99.4%,97.7%,101%,97%,100%,105%,85.8%,99.2%,97.5%,91.7%,100%,94.4%,95.9%,104%
